In PubChem BioAssay (NCATS) one finds activation and outcome data, which are given here for 30 molecules.

A number with no mark means an inactive call. The source made the active and inactive calls. Unless noted, calls follow the shape of the dose curve; as a rule, active = well fitted curve in the direction sought with a large enough effect; inconclusive = small, poorly fitted or top-dose-only effect, or another doubt; inactive = no such curve, though single readings can be large or run the other way.
Also: 0% is about no effect.

Chain of Thyrotropin-releasing hormone receptor (Homo sapiens) (P34981 whole entry, looked up): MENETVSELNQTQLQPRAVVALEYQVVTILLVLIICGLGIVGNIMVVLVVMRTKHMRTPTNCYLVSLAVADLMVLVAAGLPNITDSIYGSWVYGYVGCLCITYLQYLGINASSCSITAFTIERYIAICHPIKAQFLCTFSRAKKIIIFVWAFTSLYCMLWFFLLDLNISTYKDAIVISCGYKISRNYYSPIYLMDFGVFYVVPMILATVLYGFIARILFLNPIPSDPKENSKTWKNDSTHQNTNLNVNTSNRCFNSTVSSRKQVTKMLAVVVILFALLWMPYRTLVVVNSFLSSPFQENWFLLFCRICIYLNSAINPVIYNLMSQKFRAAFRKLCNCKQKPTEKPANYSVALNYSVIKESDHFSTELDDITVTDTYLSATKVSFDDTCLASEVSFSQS
Chain of Galactokinase (Homo sapiens) (P51570 whole entry, looked up): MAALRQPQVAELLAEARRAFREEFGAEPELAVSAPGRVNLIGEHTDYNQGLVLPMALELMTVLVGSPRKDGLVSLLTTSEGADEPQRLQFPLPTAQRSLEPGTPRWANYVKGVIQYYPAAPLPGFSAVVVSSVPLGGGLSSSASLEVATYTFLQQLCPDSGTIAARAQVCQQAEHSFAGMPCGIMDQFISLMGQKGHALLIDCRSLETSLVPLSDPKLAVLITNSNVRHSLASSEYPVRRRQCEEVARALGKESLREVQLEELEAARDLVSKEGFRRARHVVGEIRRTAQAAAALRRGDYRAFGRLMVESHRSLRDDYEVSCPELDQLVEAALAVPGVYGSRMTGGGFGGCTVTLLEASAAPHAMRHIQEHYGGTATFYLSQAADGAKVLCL

The target of one assay is Thyrotropin-releasing hormone receptor (Homo sapiens) (UniProt P34981). In words: qHTS for Small Molecule Agonists and Allosteric Enhancers of Human TRH Receptor: Validation Screen for Agonists (AID 493127;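 active = calcium activation more than 3 SD above the typical response in the agonist read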). The settings on record: TRH receptor agonist cell assay; at 2 µM; stronger effect = higher value. The essentials:
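TRHR cells loaded with fluo-8 calcium dye; FDSS kinetic fluorescence (Ex 480/Em 530) read at 1 s/cycle after 23 nL compound addition. Agonist-mode calcium response recorded before the 10 nM TRH (EC20) addition.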
For the molecule `CNc1ncnc2c1ncn2[C@@H]1O[C@H](CO)[C@H](O)[C@H]1O`, the activation is 1.06%.

As to `NCCNC(=O)c1ccc(Cl)cc1`, the activation is 0.625%. Same read-out and setting: with `NC(=NCCC[C@H](N)C(=O)O)NO` the figure was 0.812%. Turning to `OC[C@H]1O[C@@H](n2cnc3c(Nc4ccccc4)ncnc32)[C@H](O)[C@H]1O`, the activation was 0.188%. Same read-out and setting: the result for `N[C@H](Cc1ccc(O)c(O)c1)C(=O)O` reads 0.688%. On the same count and under the same terms, the result for `Nc1nc(Nc2ccccc2)nc2c1ncn2[C@@H]1O[C@H](CO)[C@H](O)[C@H]1O` reads 0.938%. Same read-out and setting: the result for `NC(=S)c1ccc[n+]([C@@H]2O[C@@H](COP(=O)([O-])OP(=O)(O)OC[C@H]3O[C@@H](n4cnc5c(N)ncnc54)[C@H](OP(=O)(O)O)[C@H]3O)C(O)C2O)c1` (stereo not given in full) reads -0.0625%; that for `O=C(O)CC[C@H](NC(=O)c1ccccc1C(=O)O)C(=O)O`, 0.188%; that for `NCC1OC(O[C@@H]2[C@H](O)[C@@H](OC3C(O)C(N)CC(N)C3OC3OC(CO)C(O)C(O)C3N)O[C@@H]2CO)C(N)C(O)C1O` (stereo not given in full), 1.44%. In the case of `COc1cc(=O)n(C)c2c(OCC(O)C(C)(C)O)cccc12` (stereo not given), the activation is 0.812%.

Regarding `C[C@]12CCC(=O)C=C1CC[C@@H]1C2[C@@H](O)C[C@@]2(C)[C@H]1CC[C@]2(O)C(=O)CO` (stereo not given in full), the activation is 1%.

Turning to `CN1C(=O)CCC1c1cccnc1` (stereo not given), the activation is 1.19%. Regarding `CC(=O)O[C@H]1C[C@@H]2CCC3C(CC[C@@]4(C)[C@H]3C[C@H]([N+]3(C)CCCCC3)[C@@H]4OC(C)=O)[C@@]2(C)C[C@@H]1[N+]1(C)CCCCC1` (stereo not given in full), the activation is 0.25%.

Regarding `N=C(N)SCCc1cccc(CCSC(=N)N)c1`, the activation was 0.562%. The same measure, in the same setting: with `Nc1nc(SCc2ccc([N+](=O)[O-])cc2)c2ncn([C@@H]3O[C@H](CO)[C@H](O)[C@H]3O)c2n1` the figure was 0.75%.

The next assay concerns the target Galactokinase (Homo sapiens) (UniProt P51570). In words: qHTS Validation Assay for Inhibitors of Human Galactokinase (GALK) (AID 493189). The settings on record: purified human GALK enzyme activity, qHTS 7-point titration; series mostly up to 57.5 µM. The method, boiled down:
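Compounds were pin-transferred into ATP buffer, then GALK-galactose mix was added (final 5 nM enzyme, 100 uM galactose, 35 uM ATP). After 1 h at room temperature, remaining ATP was measured luminescently.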
For `CNC(=O)[C@H]1O[C@@H](n2cnc3c(NCc4cccc(I)c4)ncnc32)[C@H](O)[C@H]1O`, the result was inactive.

With `CC(N)=NCCCC(N)C(=O)O` (stereo not given), the outcome was inactive. The same measure, in the same setting: the result for `Cc1cn([C@H]2C[C@@H](N=[N+]=[N-])[C@@H](CO)O2)c(=O)[nH]c1=O` reads “inactive”.

Take `N.N.N.N.N.N.N.N.N.N.N.N.N.N.O.O.[Cl-].[Cl-].[Cl-].[Cl-].[Cl-].[Cl-].[Ru].[Ru].[Ru]`: the molecule was called inactive. On to `CN=C(N)NCCCC(N)C(=O)O` (stereo not given), for which the result was inactive. Same read-out and setting: with `COc1c2c(nc3ccccc13)OC(C(C)(O)CO)C2` (stereo not given) the entry was “inactive”; with `CN1C2CC(OC(=O)C(CO)c3ccccc3)CC1C1OC12` (stereo not given), “inactive”; with `CC(C)C1NC(=O)[C@H](CCCCN)NC(=O)[C@@H](Cc2c[nH]c3ccccc23)NC(=O)[C@H](Cc2ccc(O)cc2)NC(=O)[C@H](C)N(C)C(=O)[C@H](Cc2ccccc2)NC1=O` (stereo not given in full), “inactive”. The same measure, in the same setting: with `NCCC(=O)NCCc1cnc[nH]1` the entry was “inactive”; with `O=C(Cc1ccc(Cl)c(Cl)c1)OCCN1CCCC1`, “inactive”.

`Cc1ccccc1N1CCN(S(=O)(=O)C[C@]23CCC(CC2NC(=O)[C@@H](N)CCS(C)(=O)=O)C3(C)C)CC1` (stereo not given in full): the outcome was inactive. Consider `NC(=O)C1=CN(C2OC(COP(=O)(O)OP(=O)(O)OC[C@H]3O[C@@H](n4cnc5c(N)ncnc54)[C@H](OP(=O)(O)O)[C@H]3O)C(O)C2O)C=CC1` (stereo not given in full), for which the outcome was inactive. On the same count and under the same terms, the result for `CC(=O)[C@@]1(O)CC[C@H]2C3CCC4=CC(=O)CC[C@]4(C)C3CC[C@@]21C` (stereo not given in full) reads “inactive”; that for `OC[C@H]1O[C@@H](n2cnc3c(NCCc4ccccc4)ncnc32)[C@H](O)[C@H]1O`, “inactive”.

`CCCCCCCCCCCCCCC/C=C/[C@@H](O)[C@H](NC(=O)CCCCCCCCCCCCC)OC` (tested in a mixture with another compound): the result was inactive. Same read-out and setting: the result for `CNc1ncnc2c1ncn2[C@@H]1O[C@H](CO)[C@H](O)[C@H]1O` reads “inactive”; that for `NCCNC(=O)c1ccc(Cl)cc1`, “inactive”; that for `NC(=NCCC[C@H](N)C(=O)O)NO`, “inactive”.

For `OC[C@H]1O[C@@H](n2cnc3c(Nc4ccccc4)ncnc32)[C@H](O)[C@H]1O`, the outcome was inactive. Regarding `N[C@H](Cc1ccc(O)c(O)c1)C(=O)O`, the result was inactive.

In the case of `Nc1nc(Nc2ccccc2)nc2c1ncn2[C@@H]1O[C@H](CO)[C@H](O)[C@H]1O`, the result was inactive. The same measure, in the same setting: with `NC(=S)c1ccc[n+]([C@@H]2O[C@@H](COP(=O)([O-])OP(=O)(O)OC[C@H]3O[C@@H](n4cnc5c(N)ncnc54)[C@H](OP(=O)(O)O)[C@H]3O)C(O)C2O)c1` (stereo not given in full) the entry was “inactive”; with `O=C(O)CC[C@H](NC(=O)c1ccccc1C(=O)O)C(=O)O`, “inactive”. Still for that read-out and setting: the result for `NCC1OC(O[C@@H]2[C@H](O)[C@@H](OC3C(O)C(N)CC(N)C3OC3OC(CO)C(O)C(O)C3N)O[C@@H]2CO)C(N)C(O)C1O` (stereo not given in full) reads “inactive”; that for `COc1cc(=O)n(C)c2c(OCC(O)C(C)(C)O)cccc12` (stereo not given), “inactive”; that for `C[C@]12CCC(=O)C=C1CC[C@@H]1C2[C@@H](O)C[C@@]2(C)[C@H]1CC[C@]2(O)C(=O)CO` (stereo not given in full), “inactive”. Same read-out and setting: the result for `CN1C(=O)CCC1c1cccnc1` (stereo not given) reads “inactive”; that for `CC(=O)O[C@H]1C[C@@H]2CCC3C(CC[C@@]4(C)[C@H]3C[C@H]([N+]3(C)CCCCC3)[C@@H]4OC(C)=O)[C@@]2(C)C[C@@H]1[N+]1(C)CCCCC1` (stereo not given in full), “inactive”; that for `N=C(N)SCCc1cccc(CCSC(=N)N)c1`, “inactive”. For `Nc1nc(SCc2ccc([N+](=O)[O-])cc2)c2ncn([C@@H]3O[C@H](CO)[C@H](O)[C@H]3O)c2n1`, the result was inactive.
